# ATXN2 expr inh: reduces ATXN2 reporter expression in HEK-293 cells. actives 0.72% (n = 360,000). Potency, µM (highest dose often 57 µM), for the others: at the top dose activity change, negative = inhibition, usual class: inhibitors. HEK-293 ATXN2-luciferase reporter, luminescence, 24 h; note: potency is the fitted concentration of half-maximal effect; % is set by controls: 0 for no effect and ±100 for the full control effect; nearly all actives have a fitted effect of over 55% in size
#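 qHTS (up to 57 uM final) was run with 24 h compound exposure of reporter cells at 37 °C. Each well was multiplexed: SteadyGlo luminescence measured ATXN2-luciferase expression after a fluorogenic Gly-Phe-AFC viability readout (25 uM final).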
# PINK1 modulator: PINK1 expression modulation; AID 624263; PINK1 immunofluorescence, high-content cytometry, 24 h; actives 0.2% (n = 410,000); Potency, µM (series often up to 76.6 µM), inactives show top-dose activation (PINK1 increase), usual class: activators; active = well fitted activation curve with a large enough effect; inconclusive = small, poorly fitted or top-dose-only effect; cell line not stated here; note: potency is the fitted concentration of half-maximal effect; % of control where 0% means no effect; nearly all actives have a fitted effect of over 65% in size
#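 Measures PINK1 amount and localization on or inside mitochondria by immunofluorescence. Stable cells get compounds at 5 concentrations for 24 hours before fixation and staining; CCCP controls included.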
# S2 tox: cell viability loss in ATXN counter-screen | S2 cells (HEK-293 line with an ATXN2-luciferase reporter) viability, CellTiter-Fluor protease fluorescence, 24 h | Potency, µM (series often up to 56.7 µM), usual class: cytotoxic | actives 0.49% (n = 400,000) | AID 651635; note: potency is the fitted concentration of half-maximal effect; nearly all actives have a fitted effect of over 40% in size
# SW480 rereplic: inducers of DNA re-replication in SW480 colon cancer cells | SW480 DNA re-replication, Hoechst DNA content imaging, 48 h | Potency, µM (top dose mostly 46.1 µM), without a hit: at the top dose re-replication activation, actives largely listed as activators | actives 1.8% (n = 340,000); note: potency is the fitted concentration of half-maximal effect; % of control where 0% means no effect; nearly all actives have a fitted effect of over 55% in size
#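 Hoechst fluorescence of nuclei (405 nm excitation, 500-530 nm emission) measured by plate-scanning imager after 48 hr compound exposure at 37 C; re-replication scored as increased number of nuclei with elevated intensity.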
# MCF10A rereplic: inducers of DNA re-replication in MCF 10A breast cells. MCF 10A DNA re-replication, Hoechst nuclear intensity, 48 h. Potency, µM (doses to about 46.1 µM), for the others: at the highest dose activity, positive = re-replication, usual class: activators. actives 2.9% (n = 350,000); note: potency is the fitted concentration of half-maximal effect; % of control where 0% means no effect; nearly all actives have a fitted effect of over 50% in size
# IL1B secr inh: inflammasome signaling inhibition, IL-1 beta readout; THP-1 LPS/ATP IL-1B secretion, AlphaLISA, 16 h; stronger effect = lower value; activity change, % at 57.5 µM; actives 4.7% (n = 360,000); in the data active = activity change below about -50%; inconclusive = mostly about -30% to -49%; note: % is set by controls: 0 for no effect and ±100 for the full control effect
#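 THP-1 cells pretreated 1 hr with compounds (up to 57.5 uM final), then stimulated with LPS (250 ng/mL final) plus ATP (1.25 mM final); secreted IL-1B measured by AlphaLISA after 16 hr, decreased signal indicating inhibition.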
# Active calls of the source: *; i = inactive; ? = inconclusive; . = no result given; [ ] = dose if it differs, or a comment. Hits are enriched below; roughly 7.1% of the tested compounds scored in any of these assays. Unless noted, calls come from the whole dose curve; as a rule, active = well fitted curve in the direction sought with a large enough effect; inconclusive = small, poorly fitted or top-dose-only effect, or another doubt; inactive = no such curve, though single readings can be large; an effect the other way counts as inactive or inconclusive.
SMILES,ATXN2 expr inh,PINK1 modulator,S2 tox,SW480 rereplic,MCF10A rereplic,IL1B secr inh
COCCNC(=O)/C(C#N)=C/c1c(F)cccc1Cl,0.3%,5.5%,i,-32.1%,?,-53.6*
CCn1ccnc1CN(C)Cc1cn(-c2ccccc2)nc1-c1ccc(OC)cc1F,-9.6%,-0.8%,i,29.8%,12.6%,-74.2*
CC(C)N1C/C(=C/c2cccnc2)C(=O)/C(=C/c2cccnc2)C1,-10.9%,23.2%,?,?,1.16µM*,-104.1*
COc1ccc(OC)c(NC(=O)CSc2ccnc(=O)[nH]2)c1,13.5%,-0.6%,i,.,.,.
Cn1c(=O)c2c(nc(N3CCCC3)n2CC(O)CO)n(C)c1=O (configuration not stated),6.6%,0.7%[38.3 µM],i,0.2%,4.7%,0.0
COC(=O)Cn1cc(C(=O)C(C)(C)C)c2ccccc21,-16.7%,-1.8%,?,-3.7%,0.0%,-73.5*
Cc1ncc2c(c1CNC(=O)c1ccccc1F)CCN(C(=O)c1ccccc1-n1cccn1)C2,.,0.5%,i,.,.,.
COc1ccc(C#Cc2ccc3c(c2)O[C@H](CN(C)S(=O)(=O)c2ccccc2F)[C@H](C)CN([C@H](C)CO)S3(=O)=O)cc1,5.4%,4.6%,i,.,.,?
COc1ccc(NC(=O)CSc2nc3c(oc4ccccc43)c(=O)n2Cc2ccco2)cc1Cl,.,3.0%,.,.,.,.
CC(=O)Oc1c(Br)cc(N(C(C)=O)S(=O)(=O)c2ccccc2)c2ccccc12,?,-0.1%,i,?,16.4µM*,30.9
CC1(C)CC(N2CCCC2)=CC(=[N+]2CCCC2)C1,-29.1%,-0.7%,i,-0.5%,-2.3%,-8.5
N#C/C(=C\c1ccncc1)c1nc2ccccc2[nH]1,42.1%,4.1%,i,-1.2%,?,-64.4*
COC(=O)/C=C/c1ccccc1S(=O)(=O)N(Cc1ccccc1)Cc1ccco1,-20.7%,4.0%,?,4.11µM*,2.06µM*,49.2
CCOC(=O)c1ccc(S(=O)(=O)N2CCN(C)CC2)cc1,3.4%,.,i,-22.0%,5.17µM*,14.7
CC(C)(C)NC(=O)C(c1ccc(F)cc1)N(Cc1cccs1)C(=O)c1ccc(CN2CCOCC2)o1 (configuration not stated),-0.9%,-4.2%,i,-2.0%,1.4%,-52.7*
CCCCc1ccc(Nc2nc(CCC)cc(=O)[nH]2)cc1,?,-5.1%,.,?,5.8µM*,-104.7*
CCOc1cc(Br)c(C=O)cc1OCC,-26.5%,3.5%,?,13µM*,?,84.1
Cc1oc(=O)c(NC(=O)c2cccc(Cl)c2)cc1C(=O)c1ccccc1,-22.9%,11.1%,?,20.6µM*,?,?
CCOc1cc(/C=N/NC(=O)c2c(-c3ccccc3)noc2C)ccc1O,-4.4%,3.4%,i,3.7%,9.4%,38.2
Fc1ccc(C(c2ccc(F)cc2)N2CCN(C/C=C/c3ccccc3)CC2)cc1,-20.0%,?,?,?,23.1µM*,-11.8
N#Cc1cccc(C(c2nnnn2Cc2ccccc2)N2CCCC2)c1 (configuration not stated),3.3%,.,i,5.4%,-9.3%,6.3
O=C(NCc1ccccc1)C1=C[C@H](c2csc3ccccc23)C[C@H](OCc2ccc(CO)cc2)O1,-37.4%,1.8%,?,1.3%,?,-52.2*
CN(C(=O)c1ccc2c(c1)N(Cc1cccc(Cl)c1)C(=O)c1ccccc1S2(=O)=O)C1CCCCC1,.,1.5%,.,.,.,.
OC(CNCCNc1ncccc1C(F)(F)F)COc1ccc(F)cc1 (configuration not stated),-15.0%,1.9%,i,-9.1%,-1.6%,-82.0*
O=C(Nc1nncs1)c1cc2c(s1)CCC2,-5.5%,-0.2%,i,-1.4%,-3.6%,-14.7
SMILES,ATXN2 expr inh,PINK1 modulator,S2 tox,SW480 rereplic,MCF10A rereplic,IL1B secr inh
O=C(c1ccc(S(=O)(=O)c2cccc(Cl)c2)c([N+](=O)[O-])c1)N1CCN(Cc2ccccc2)CC1,?,-3.7%,?,?,20.6µM*,-98.9*
CCN(C(=O)CSc1nc2ccccc2c2nc(CCn3c(C)nc4ccccc43)nn12)c1cccc(C)c1,8.5%,5.1%,i,.,.,.
Cc1ccc(-n2c(N)c(C(=O)Nc3c(C)n(C)n(-c4ccccc4)c3=O)c3nc4ccccc4nc32)cc1,29.9µM*,-3.3%,.,1.0%,1.0%,-29.6
N#C/C(=C\c1cccnc1)c1nc2ccccc2[nH]1,7.4%,6.6%,.,?,?,17.1
Cc1ccc2nc(-c3ccco3)c(Cc3ccccc3)n2c1,4.2%,0.8%,?,.,.,1.5
CCn1cc([N+](=O)[O-])c(C(=O)Nc2ccn(Cc3ccccc3)n2)n1,4.1%,1.3%,i,-6.0%,-3.6%,13.3
O=C(Nc1cccnc1)C12CC3CC(CC(C3)C1)C2,-15.8%,1.9%,i,-7.9%,7.0%,-3.3
COc1ccc(-c2nc(N)ncc2Oc2ccccc2Br)c(O)c1,1.6%,13.0%,i,18.5%,?,-9.1
O=C(c1cc2cc(Cl)ccc2[nH]1)N1CCN(c2ccc(F)cc2)CC1,0.0%,10.5%,i,28.8%,20.6%,-85.0*
O=C(O)c1ccc(-c2sc(Nc3ccccc3)n[n+]2-c2ccc(F)cc2)cc1,9.4%,0.2%,i,4.7%[9.22 µM],-0.8%,31.2
Cc1sc2ncn(CC(=O)N3CCN(c4ccccc4)CC3)c(=O)c2c1S(=O)(=O)N1CCC(C)CC1,-7.9%,1.1%,i,.,.,.
COc1ccc(OC)c(C2C(C(=O)N3CCCCC3)=C(C)Nc3nc4ccccc4n32)c1 (configuration not stated),-7.8%,0.0%,i,.,.,.
COc1ccc(C(=O)N/N=C/c2ccc(OC)c(CSc3ccccn3)c2)cc1,6.8%,1.2%,i,-4.8%,14.5%,?
CCOC(=O)CSC1=NC(=O)/C(=C/c2ccc(Br)cc2)S1,-39.4%,0.5%,i,20.2%,?,-63.6*
Cc1ccc(-c2cc(C(=O)N(C)Cc3cnn(C)c3C)c3cc(Br)ccc3n2)cc1,?,-1.3%,?,9.2%,16.4µM*,23.5
O=C(Nc1ccc(N2CCN(C(=O)c3ccc(Cl)cc3)CC2)cc1)c1ccc2c(c1)OCCO2,?,1.5%[38.3 µM],?,2.3%,5.6%,-60.8*
COCCNC(=O)Cn1cc(/C=N/NC(=O)c2ccc(Oc3ccc(O)cc3)cc2)c2ccccc21,0.4%,-1.0%,i,-88.7%,5.7%,-70.2*
Cc1cc(C)c(CC(=O)c2ccccc2)c(C)c1,-3.4%,14.2%,i,-7.9%,1.0%,12.7
CCCCC(=O)NC(c1ccc(N(CC)CC)cc1)c1ccc2cccnc2c1O (configuration not stated),2.82µM*,11.4%,i,?,?,136.0

# Screening data as filed in PubChem BioAssay.
